Screening results (PubChem)
DRD3 antagonist: antagonists of human D3 dopamine receptor; P35462; D3R cells, DiscoveRx beta-arrestin luminescence, antagonist mode; active compounds read low; max response, negative = inhibition, %; actives 2.5% (n = 360,000); in the data active = max response below about -50%; inconclusive = no clear call, values can overlap the other calls
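Cells plated overnight at 1500 cells/well, then exposed to library compounds with dopamine controls for 90 minutes at 37 degrees C. DiscoveRx reagent added for 30–60 minutes at room temperature; luminescence read, quantitative HTS format.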
D1 agonist: agonists of human D1 dopamine receptor. P21728. actives 1% (n = 360,000). HEK293 T-REx D1 cells, calcium flux, agonist mode. activation, % at 2 µM; in the data active = activation above about 30%
Target sequence (P21728 whole entry, looked up): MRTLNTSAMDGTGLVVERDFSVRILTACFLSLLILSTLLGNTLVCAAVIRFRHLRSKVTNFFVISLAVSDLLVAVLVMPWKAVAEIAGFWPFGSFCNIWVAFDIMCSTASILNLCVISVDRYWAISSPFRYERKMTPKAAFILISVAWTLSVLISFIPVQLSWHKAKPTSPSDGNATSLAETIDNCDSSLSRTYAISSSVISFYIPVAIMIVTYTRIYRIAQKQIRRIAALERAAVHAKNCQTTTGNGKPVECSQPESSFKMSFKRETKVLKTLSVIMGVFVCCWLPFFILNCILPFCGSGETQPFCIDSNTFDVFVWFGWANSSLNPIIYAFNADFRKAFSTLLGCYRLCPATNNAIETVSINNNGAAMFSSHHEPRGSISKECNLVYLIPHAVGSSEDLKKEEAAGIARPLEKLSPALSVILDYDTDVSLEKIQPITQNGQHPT
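Tetracycline-induced HEK293 TREx D1 cells, force-coupled to calcium signalling, were dye-loaded with a no-wash calcium kit. Compound was pin-added after a 10 s baseline. Fluorescence was read kinetically at 1 cycle/s for 180 s, with calcium rises flagged as agonism.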
D3 ag: activates the human D3 dopamine receptor. D3R DiscoveRx beta-arrestin cells, luminescence, 90 min. max activation, %. actives 0.58% (n = 410,000). AID 652048; in the data active = max activation above about 30%
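Agonist mode: compounds and dopamine controls were applied to plated cells for 90 min at 37 degrees C after an overnight attachment at 1500 cells/well. Luminescent read-out followed 30 - 60 minutes at room temperature with DiscoveRx detection reagent.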
D1 potentiator: human D1 dopamine receptor positive modulation; P21728; HEK293 TREx D1 cells, calcium flux, dopamine EC20 potentiation; actives 0.036% (n = 360,000); AID 504651; potentiation, % at 10 µM; in the data active = potentiation above about 30%
D1 antagonist: antagonists of human D1 dopamine receptor | HEK293 TREx D1 cells, calcium flux, dopamine EC80; active compounds read low | activity change, negative = inhibition, % at 10 µM | actives 3.2% (n = 360,000) | AID 504652; in the data active = activity change below about -30%
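HEK293 T-REx cells expressing inducible, force-coupled D1 receptor; no-wash Ca dye, 30–90 min RT. Cmpd → 180 s read at 1 Hz → EC80 DA → 180 s read.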
Of the large screens only hits and unclear results are named; the others gave an inactive call. Shown are actives, neighbours in structure and some others; about 6% of the full set was active somewhere.

CN1CCN(C(=O)Nc2ccc3c(c2)N(C)C(=O)c2ccccc2S3)CC1	none
O=C(Nc1ccccc1N1CCCCC1)C1CCN(C(=O)c2ccc(Cl)cc2)CC1	DRD3 antagonist -59.1
Cc1cccc(N2CCN(C(=S)NC3CCCCC3)CC2)c1C	D1 antagonist -33
Cc1nnc(SCC(=O)c2cc(C)n(-c3c(C)n(C)n(-c4ccccc4)c3=O)c2C)s1	none
NCc1cc2c3c(c1)CCCN3CCC2	DRD3 antagonist -65
CC(C)n1c(CN(C)Cc2ccccc2)nc2c1c(=O)n(C)c(=O)n2C	D3 ag 50
COc1cc(Br)c(/C=C/c2ccc3cccc(O)c3n2)cc1OC	none
CN(C)C(=O)c1ccc(NC(=O)c2cccc(S(=O)(=O)N3CCN(Cc4ccccc4)CC3)c2)cc1	none (no result: D1 agonist, D1 potentiator, D1 antagonist)
COc1ccc(C(=O)NC(CO)c2nnc(SCc3ccc(Cl)c(Cl)c3)n2C)cc1 (stereo not drawn)	D1 antagonist -34
NC(=O)CC(CC(=O)OCc1ccccc1)c1ccccc1 (stereo not drawn)	none
O=c1cc(Nc2ccc3c(c2)OCCO3)[nH]c(=O)n1C1CCCCC1	none
O=S(=O)(O)c1c(NS(=O)(=O)c2ccccc2)ccc2ccccc12	D1 antagonist -35.9 (no result: DRD3 antagonist, D3 ag)
CC1=Nc2ccccc2/C1=C\c1nc(-c2ccccc2)oc1O	none
Cc1cc(-c2ccc(C)c(S(=O)(=O)NCCc3ccco3)c2)on1	D1 antagonist -34
Cc1cc2c(s1)c1cnn(Cc3c(F)ccc(F)c3Cl)c(=O)c1n2C	none (no result: DRD3 antagonist, D3 ag)
Cc1ccc(NC(=O)c2sc3nc(-c4ccncc4)ccc3c2N)cc1	D1 agonist 164.8 (no result: DRD3 antagonist)
CC(OCC(O)CN(C)CCOc1ccccc1)c1ccc(Cl)cc1 (stereo not drawn)	DRD3 antagonist -69
O=C(CNC(=O)c1ccc(F)cc1)c1ccc(Cl)cc1	D1 antagonist -33
O=C(NCCc1csc(-c2ccc(F)cc2)n1)c1cccc(F)c1	D1 antagonist -55 (no result: DRD3 antagonist)
COc1ccc(NC(=O)Cn2cnc3c(nc4n3CCCCC4)c2=O)cc1Cl	none (no result: DRD3 antagonist)
Cc1c(C)n(CCc2ccccc2)c2ncnc(NN)c12	none
O=C(C1CCC1)N1CCN(c2cccc(C(F)(F)F)c2)CC1	D1 antagonist -54
CC1(C)CC(=O)C2=C(C1)Nc1ccccc1N1C(=O)c3ccccc3C21 (stereo not drawn)	D1 antagonist -42.3
Cc1noc(C)c1C(=O)OCC(=O)Nc1cccc(F)c1	DRD3 antagonist -62.1 (no result: D1 agonist, D1 potentiator, D1 antagonist)
FC(F)(F)c1cc(-c2ccco2)nc(-n2nnc3ccccc32)n1	none
O=c1nc(/C=C/c2cccn2-c2ccc([N+](=O)[O-])cc2)cc(C(F)(F)F)[nH]1	none
Cc1cccc(N2C(=O)CSC23CCCCC3)c1	D1 antagonist -34
O=C(NCCc1csc(-c2ccc(F)cc2)n1)c1c(F)cccc1Cl	none (no result: DRD3 antagonist)
COc1ccccc1N(CC(=O)NCCSc1ccccc1)S(=O)(=O)c1ccccc1	none (no result: D1 agonist, D1 potentiator, D1 antagonist)
CN(C)n1cccc1/C=C(\C#N)S(=O)(=O)c1cccc(Cl)c1	D1 antagonist -35.2
COC(=O)CC(NS(=O)(=O)c1cccs1)c1ccc2c(c1)OCO2 (stereo not drawn)	D1 antagonist -56
Cc1cc(C)cc(NC(=O)C(=O)NCC(c2ccc3c(c2)OCO3)N2CCN(C)CC2)c1 (stereo not drawn)	none (no result: DRD3 antagonist)
CCOc1ccc(NC(=O)CNC(=O)c2ccc(OC)c(OC)c2)cc1	DRD3 antagonist -54
CCOc1cccc(OCCNC2CCCC2)c1	DRD3 antagonist inconclusive
CCOC(=O)c1cnc2ccccc2c1Nc1cccc(OC)c1	D1 antagonist -35 (no result: DRD3 antagonist)
Cc1ccc(-c2nc3ccccc3[nH]2)s1	none
COC1=CC(=Cc2c(N)n3nc(CC(=O)N4CCCCC4)sc3nc2=O)C=C(OC)C1=O	D1 agonist 62
CCOC(=O)c1cc2c(C)n(-c3ccc(C)cc3)c(C)c2ccc1=O	D1 antagonist -58.3
COC(=O)COc1ccc(S(=O)(=O)NCC2CCCO2)cc1Cl (stereo not drawn)	none
NS(=O)(=O)c1ccc(N=Nc2c[nH]c(=O)c(O)c2)cc1	DRD3 antagonist -66.2
CCC(=O)N1CCc2cc(CNS(=O)(=O)c3cc(OC)ccc3OC)ccc21	none (no result: DRD3 antagonist)
Cc1ccc(S(=O)(=O)Nc2cc(C(=O)NCCN(C)C)ccc2N2CCCCC2)cc1	DRD3 antagonist -64
COc1ccc(CCNC(=O)c2cc(S(=O)(=O)N(C)c3ccccc3)ccc2Cl)cc1	D1 antagonist -56
CCN(CC(=O)Nc1ccc2c(c1)OCCO2)C(=O)C1CC(=O)N(c2ccc(OC)cc2OC)C1 (stereo not drawn)	none
O=C(NCCS(=O)(=O)N1CCN(c2ccccc2)CC1)c1ccccc1F	none
COc1ccc(C)cc1Nc1n[n+](C)c(-c2ccc(O)cc2O)s1	D1 antagonist -30.1
CC1CN(c2ccc([N+](=O)[O-])nc2)CC(C)O1 (stereo not drawn)	D1 antagonist -35
Cc1ccc(-n2ncc3c(NCCCn4ccnc4)ncnc32)cc1C	D1 antagonist -59.9 (no result: DRD3 antagonist)
COc1ccc(-c2nc3ccccc3[nH]2)cc1	none
Cc1ccccc1Nc1nnc(SCc2nc3ccccc3c(=O)[nH]2)s1	none (no result: DRD3 antagonist, D3 ag)
CCCn1nc(NC(=O)c2cccc(Cl)c2)c2cc3cccc(C)c3nc21	none (no result: DRD3 antagonist)
COc1ccccc1N1CCN(S(=O)(=O)c2ccc(F)cc2)CC1	none
O=[N+]([O-])c1cccc(-c2ccc(C(=S)N3CCOCC3)o2)c1	D1 antagonist -35
O=C(O)CCN1CCc2ccccc21	none
CCOC(=O)C1=C(C)Nc2ccccc2N=C1NC(=O)Cc1ccc(OC)cc1	D1 antagonist -81.0
COc1ccc(NC(=O)CSc2nc3ccccc3c(=O)n2CCCN2CCOCC2)c(OC)c1	D1 antagonist -33
COCCn1c(SCC(=O)N2CCCCC2)nc2ccccc2c1=O	none
COc1cccc(-n2ccn(CC(=O)c3ccc(F)cc3)c(=O)c2=O)c1	none (no result: DRD3 antagonist)
O=C(Nc1ccc(F)cc1F)c1c(C(F)(F)F)ccnc1Oc1ccccc1	none
CC(C)Oc1ccc(C(=O)NCC(c2ccc(N(C)C)cc2)N2CCCC2)cc1 (stereo not drawn)	none (no result: DRD3 antagonist)
COC(=O)c1c(NC(=O)c2ccco2)sc2c1CCN(C(C)C)C2	D1 agonist 33
O=C(CSc1nc2scc(-c3ccccc3)c2c(=O)[nH]1)Nc1ccccc1	none
